Measurements published in PubChem BioAssay (NCATS).
Inconclusive results are not listed. Calls of active or inactive are those of the source. Calls follow the shape of the dose curve; as a rule, active = well fitted curve in the direction sought with a large enough effect; inconclusive = small, poorly fitted or top-dose-only effect, or another doubt; inactive = no such curve, though single readings can be large; an effect the other way counts as inactive or inconclusive.

Experiments:
[1] = Quantitative High-Throughput drug screen in 47 multiple myeloma cell lines against the NCATS MIPE library collection: KMS21BM_JCRB cell viability assay (AID 1918974); conditions: ATP luminescence, 48 h; viability: at 45.8 µM; also: potency is read from the fitted curve at half-maximal effect
Outline: (§1)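 Steps: seed 500 cells per well; pin-transfer MIPE 4.0 library; incubate 48 h at 37C, 5% CO2, humidified; add CellTiter-Glo, 5 min room temperature; read luminescence.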

[2] = Quantitative High-Throughput drug screen in 47 multiple myeloma cell lines against the NCATS MIPE library collection: KMS26_JCRB cell viability assay (AID 1918975); also: nearly all actives have a fitted effect of over 45% in size; also: potency is read from the fitted curve at half-maximal effect
Outline: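 Viability readout: CellTiter-Glo luminescence following 5 min room-temperature incubation with reagent. Prior exposure: 48 h, 37C, humidified 5% CO2, 500 cells per well.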

[3] = Quantitative High-Throughput drug screen in 47 multiple myeloma cell lines against the NCATS MIPE library collection: MOLP8_DSMZ cell viability assay (AID 1918977); also: nearly all actives have a fitted effect of over 45% in size
Outline: (§2)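 Viability after 48 h drug exposure was measured as ATP-dependent luminescence. Cells, 500 per well, sat at 37 °C under 5% CO2; DMSO wells set 100%, media-only wells 0%.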

[4] = Quantitative High-Throughput drug screen in 47 multiple myeloma cell lines against the NCATS MIPE library collection: NCIH929_DSMZ cell viability assay (AID 1918978); also: nearly all actives have a fitted effect of over 35% in size; also: potency is read from the fitted curve at half-maximal effect
Outline: as §2

[5] = Quantitative High-Throughput drug screen in 47 multiple myeloma cell lines against the NCATS MIPE library collection: MM1R_ATCC cell viability assay (AID 1918981); also: nearly all actives have a fitted effect of over 35% in size; also: potency is read from the fitted curve at half-maximal effect
Outline: as §2

[6] = Quantitative High-Throughput drug screen in 47 multiple myeloma cell lines against the NCATS MIPE library collection: LP1_DSMZ cell viability assay (AID 1918982); also: nearly all actives have a fitted effect of over 35% in size; also: potency is read from the fitted curve at half-maximal effect
Outline: as §2

[7] = Quantitative High-Throughput drug screen in 47 multiple myeloma cell lines against the NCATS MIPE library collection: KMS28PE_JCRB cell viability assay (AID 1918983); also: nearly all actives have a fitted effect of over 35% in size; also: potency is read from the fitted curve at half-maximal effect
Outline: as §2

[8] = Quantitative High-Throughput drug screen in 47 multiple myeloma cell lines against the NCATS MIPE library collection: L363_DSMZ cell viability assay (AID 1918984); conditions: L363 myeloma viability, CellTiter-Glo ATP luminescence, 48 h; viability (% of control): at 45.8 µM; also: nearly all actives have a fitted effect of over 40% in size; also: potency is read from the fitted curve at half-maximal effect
Outline: as §2

[9] = Quantitative High-Throughput drug screen in 47 multiple myeloma cell lines against the NCATS MIPE library collection: KMS34_JCRB cell viability assay (AID 1918985); also: nearly all actives have a fitted effect of over 40% in size; also: potency is read from the fitted curve at half-maximal effect
Outline: as §2

[10] = Quantitative High-Throughput drug screen in 47 multiple myeloma cell lines against the NCATS MIPE library collection: OPM1_PLB cell viability assay (AID 1918989); also: nearly all actives have a fitted effect of over 40% in size; also: potency is read from the fitted curve at half-maximal effect; as to viability (% of control): series mostly up to about 46 µM
Outline: as §2

[11] = Quantitative High-Throughput drug screen in 47 multiple myeloma cell lines against the NCATS MIPE library collection: U266_ATCC cell viability assay (AID 1919864); also: nearly all actives have a fitted effect of over 35% in size; also: potency is read from the fitted curve at half-maximal effect
Outline: as §2

[12] = Quantitative High-Throughput drug screen in 47 multiple myeloma cell lines against the NCATS MIPE library collection: XG6_PLB cell viability assay (AID 1919865); also: nearly all actives have a fitted effect of over 40% in size; also: potency is read from the fitted curve at half-maximal effect
Outline: as §2

[13] = Quantitative High-Throughput drug screen in 47 multiple myeloma cell lines against the NCATS MIPE library collection: MM1S_ATCC cell viability assay (AID 1918980); also: nearly all actives have a fitted effect of over 45% in size; also: potency is read from the fitted curve at half-maximal effect; as to viability (% of control): series mostly up to about 46 µM
Outline: as §2

[14] = Quantitative High-Throughput drug screen in 47 multiple myeloma cell lines against the NCATS MIPE library collection: OCIMY7_PLB cell viability assay (AID 1918987); conditions: OCI-MY7 myeloma viability, CellTiter-Glo ATP, 48 h; viability (% of DMSO): at 45.8 µM; also: nearly all actives have a fitted effect of over 65% in size; also: potency is read from the fitted curve at half-maximal effect; as to viability (% of DMSO): series mostly up to about 46 µM
Outline: as §2

[15] = Quantitative High-Throughput drug screen in 47 multiple myeloma cell lines against the NCATS MIPE library collection: SKMM1_PLB cell viability assay (AID 1919863); conditions: SKMM1 myeloma viability, CellTiter-Glo ATP, 48 h; viability: stronger effect = lower value; also: nearly all actives have a fitted effect of over 35% in size; also: potency is read from the fitted curve at half-maximal effect; as to viability: series mostly up to about 46 µM
Outline: as §2

[16] = Quantitative High-Throughput drug screen in 47 multiple myeloma cell lines against the NCATS MIPE library collection: KMS20_JCRB cell viability assay (AID 1918973); also: nearly all actives have a fitted effect of over 45% in size; also: potency is read from the fitted curve at half-maximal effect
Outline: as §1

[17] = Quantitative High-Throughput drug screen in 47 multiple myeloma cell lines against the NCATS MIPE library collection: MMM1_PLB cell viability assay (AID 1918976)
Outline: as §2

[18] = Quantitative High-Throughput drug screen in 47 multiple myeloma cell lines against the NCATS MIPE library collection: OCIMY5_PLB cell viability assay (AID 1918988); also: potency is read from the fitted curve at half-maximal effect; nearly all actives have a fitted effect of over 65% in size
Outline: as §2

[19] = Quantitative High-Throughput drug screen in 47 multiple myeloma cell lines against the NCATS MIPE library collection: OCIMY1_PLB cell viability assay (AID 1918979); also: nearly all actives have a fitted effect of over 35% in size; also: potency is read from the fitted curve at half-maximal effect; as to viability: series mostly up to about 46 µM
Outline: as §2

CN[C@@H](C)[C@H]1[C@H](O)C[C@@]2(C)[C@@H]3CC[C@H]4C(C)(C)[C@@H](NC)CC[C@@]45C[C@@]35CC[C@]12C
inactive: Potency [2] | Potency [3] | Potency [4] | Potency [5] | Potency [6] | Potency [7] | Potency [8] | Potency [9] | Potency [10] | Potency [11]
active: viability [1] 62.4% | Potency [12] 23.5 µM

CCC(=O)N1CCN(c2ccc(-n3c(=O)ccc4cnc5ccc(-c6cnc7ccccc7c6)cc5c43)cc2C(F)(F)F)CC1
active: Potency [1] 0.0372 µM | Potency [2] 0.0743 µM | Potency [13] 0.0662 µM | Potency [5] 0.0372 µM | Potency [7] 0.0093 µM | Potency [9] 0.0059 µM | Potency [14] 16.6 µM | Potency [10] 0.0132 µM | Potency [15] 0.0148 µM
inactive: Potency [8]

CC[C@@H]([C@H](C)O)n1ncn(-c2ccc(N3CCN(c4ccc(OCC5CO[C@@](Cn6cncn6)(c6ccc(F)cc6F)C5)cc4)CC3)cc2)c1=O (stereo partly specified)
inactive: Potency [16] | Potency [13] | Potency [11]
active: Potency [17] 16.6 µM | Potency [18] 18.7 µM | Potency [12] 20.9 µM

CCOC(=O)c1c(CSc2ccccc2)n(C)c2cc(Br)c(O)c(CN(C)C)c12
active: Potency [2] 11.8 µM | Potency [17] 18.7 µM | Potency [19] 16.6 µM | Potency [13] 20.9 µM | Potency [7] 18.7 µM | Potency [8] 20.9 µM | Potency [9] 11.8 µM | Potency [18] 16.6 µM | Potency [15] 6.62 µM | Potency [12] 14.8 µM
inactive: Potency [4]

CC(O)=C(C#N)C(=O)Nc1ccc(C(F)(F)F)cc1
inactive: Potency [19] | Potency [8]
active: Potency [2] 18.7 µM | Potency [17] 3.72 µM | Potency [13] 16.6 µM | Potency [5] 16.6 µM | Potency [7] 16.6 µM | Potency [9] 18.7 µM | Potency [18] 16.6 µM | Potency [10] 16.6 µM | Potency [15] 18.7 µM | Potency [11] 23.5 µM | Potency [12] 18.7 µM

C[C@]12CC[C@@H]3c4ccc(O)cc4CC[C@H]3[C@H]1[C@@H](O)[C@@H](O)[C@H]2O
inactive: Potency [2] | Potency [4] | Potency [19] | Potency [6] | Potency [7] | Potency [8] | Potency [9] | Potency [10]
active: Potency [13] 26.4 µM | Potency [12] 14.8 µM

CCCCc1ccc(NS(=O)(=O)c2ccc(C)c(C(=O)N3CCN(c4cccc(C)c4C)CC3)c2)cc1
inactive: Potency [8]
active: Potency [2] 23.5 µM | Potency [17] 18.7 µM | Potency [13] 14.8 µM | Potency [6] 23.5 µM | Potency [7] 23.5 µM | Potency [9] 18.7 µM | Potency [15] 20.9 µM | Potency [11] 13.2 µM

N#Cc1c(N(CC(=O)O)CC(=O)O)sc(C(=O)O)c1CC(=O)O
active: Potency [16] 16.6 µM | Potency [4] 26.4 µM | Potency [14] 8.33 µM
inactive: Potency [6] | Potency [7] | viability [15] 102% | Potency [11]

Cc1cccc2c1CC[C@H](CN1CCC(c3c(Cl)cccc3Cl)CC1)C[C@@H]2O
active: Potency [16] 20.9 µM | Potency [17] 18.7 µM | Potency [18] 2.64 µM | Potency [10] 18.7 µM | Potency [12] 20.9 µM

Cc1nc2c([nH]1)CCN(C(=O)c1ccc(NC(=O)c3ccccc3-c3ccccc3)cc1)c1ccccc1-2
inactive: Potency [2] | Potency [3] | Potency [13] | Potency [7]

COC(=O)[C@H](c1ccccc1Cl)N1CCc2sccc2C1
active: Potency [14] 20.9 µM
inactive: Potency [2] | Potency [3] | Potency [19] | Potency [5] | Potency [6] | Potency [7] | Potency [12]

CO[C@H]1C=CO[C@@]2(C)Oc3c(C)c(O)c4c(O)c(c(C=NN5CCN(C)CC5)c(O)c4c3C2=O)NC(=O)C(C)=CC=C[C@H](C)[C@H](O)[C@@H](C)[C@@H](O)[C@@H](C)[C@H](OC(C)=O)[C@H]1C
active: Potency [5] 0.533 µM | Potency [9] 2.12 µM | Potency [18] 0.598 µM
inactive: Potency [4] | Potency [19] | Potency [13] | Potency [8] | Potency [14] | Potency [10] | Potency [12]

Cc1ccc(NC(=O)c2cccc(N(C)C)c2)cc1NC(=O)c1ccc(O)cc1
active: Potency [4] 0.118 µM | Potency [13] 0.418 µM | Potency [5] 4.18 µM | Potency [14] 0.059 µM | Potency [18] 1.32 µM | Potency [10] 23.5 µM
inactive: Potency [19] | Potency [8]

C[C@@H](NC(=O)c1ncnc(N)c1Cl)c1ncc(C(=O)Nc2cc(C(F)(F)F)c(Cl)cn2)s1
active: Potency [19] 2.96 µM | Potency [13] 16.6 µM | Potency [5] 18.7 µM | Potency [6] 4.69 µM | Potency [7] 16.6 µM | Potency [9] 4.18 µM | Potency [14] 7.43 µM | Potency [18] 9.35 µM | Potency [15] 16.6 µM | Potency [11] 26.4 µM

C=CC(=O)Nc1cccc(Sc2nc(Nc3ccc(N4CCN(C)CC4)cc3)ncc2Cl)c1
active: Potency [13] 18.7 µM | Potency [14] 0.743 µM | Potency [15] 37.2 µM | Potency [12] 0.526 µM

Cc1ccccc1C(C(=O)NC1CCCCC1)N(C(=O)CNc1ccc(C#N)cc1)c1cccc(F)c1 (stereo unspecified)
inactive: Potency [4] | Potency [19] | Potency [13] | Potency [6] | Potency [7] | Potency [9] | Potency [14] | Potency [10] | Potency [12]
